# From PubChem BioAssay (NCATS)
# Unmarked numbers belong to inactive results. Records with an inconclusive call do not appear. Activity calls are given as the source filed them. The call rests on the fitted dose curve; in most records, active means well fitted curve in the direction sought with a large enough effect; inconclusive means small, poorly fitted or top-dose-only effect, or another doubt; inactive means no such curve, though single readings can be large; an effect the other way counts as inactive or inconclusive.
# Key:
# [1] = target: Cytochrome P450 2C9 (Homo sapiens) (UniProt P11712); test: qHTS Assay for Inhibitors and Substrates of Cytochrome P450 2C9 (AID 883); further: nearly all actives have a fitted effect of over 60% in size; further: potency means the concentration at half of the fitted maximal effect
# Method in brief: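 Luminescent read-out of deoxyluciferin hydroxylation, normalized to 57uM sulphaphenazole (AC100). Reaction: 10nM enzyme, 100uM Luciferin-H (equal to KM), 25mM KPO4, 10 min compound preincubation, then 60 min with NADPH regeneration, both at 37C.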
# [2] = target: Cytochrome P450 3A4 (Homo sapiens) (UniProt P08684); test: qHTS Assay for Activators of Cytochrome P450 3A4 (AID 885); further: nearly all actives have a fitted effect of over 65% in size
# Method in brief: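 20nM CYP3A4 + 25uM Luciferin-PPXE (=KM), 200mM KPO4; cpd 10 min RT; NADPH regen, 60 min RT; stop w/ detection buffer, 20 min; luminescence. Normalized to 57 uM ketoconazole.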
# [3] = target: Cytochrome P450 2C19 (Homo sapiens) (UniProt P33261); test: qHTS Assay for Inhibitors and Substrates of Cytochrome P450 2C19 (AID 899); further: nearly all actives have a fitted effect of over 60% in size; further: potency means the concentration at half of the fitted maximal effect
# Method in brief: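 Luminescence readout of luciferin formed from 10uM Luciferin-H EGE (KM level) by 5 nM CYP2C19 in 50mM KPO4. 60 min NADPH-driven reaction at 37C after 10 min compound preincubation; data scaled to 57uM ketoconazole inhibition.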
# [4] = target: Cytochrome P450 3A4 (Homo sapiens) (UniProt P08684); test: qHTS Assay for Inhibitors and Substrates of Cytochrome P450 3A4 (AID 884); further: nearly all actives have a fitted effect of over 50% in size; further: potency means the concentration at half of the fitted maximal effect
# Method in brief: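 20 nM human CYP3A4 with 25 uM Luciferin-PPXE (at KM) in 200 mM KPO4, preincubated 10 min with compound; NADPH regeneration started a 60 min RT reaction. Luciferin detected by luminescence, normalized to 57 uM ketoconazole as full inhibition.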
# Chain of Cytochrome P450 2C9 (Homo sapiens) (P11712 whole entry, looked up): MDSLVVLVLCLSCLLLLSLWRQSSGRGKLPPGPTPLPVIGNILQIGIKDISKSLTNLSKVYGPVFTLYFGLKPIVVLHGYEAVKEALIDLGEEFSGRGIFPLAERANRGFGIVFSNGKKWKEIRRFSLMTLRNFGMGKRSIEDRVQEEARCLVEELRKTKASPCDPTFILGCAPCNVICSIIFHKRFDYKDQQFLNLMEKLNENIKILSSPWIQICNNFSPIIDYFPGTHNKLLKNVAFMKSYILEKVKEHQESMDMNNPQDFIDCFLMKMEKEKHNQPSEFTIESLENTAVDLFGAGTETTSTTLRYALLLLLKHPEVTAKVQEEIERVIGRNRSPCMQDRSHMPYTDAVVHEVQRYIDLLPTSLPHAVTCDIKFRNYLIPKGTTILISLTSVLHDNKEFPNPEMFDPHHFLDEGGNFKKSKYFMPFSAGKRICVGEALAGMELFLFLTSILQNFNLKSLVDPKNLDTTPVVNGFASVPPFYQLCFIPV
# Chain of Cytochrome P450 3A4 (Homo sapiens) (P08684 whole entry, looked up): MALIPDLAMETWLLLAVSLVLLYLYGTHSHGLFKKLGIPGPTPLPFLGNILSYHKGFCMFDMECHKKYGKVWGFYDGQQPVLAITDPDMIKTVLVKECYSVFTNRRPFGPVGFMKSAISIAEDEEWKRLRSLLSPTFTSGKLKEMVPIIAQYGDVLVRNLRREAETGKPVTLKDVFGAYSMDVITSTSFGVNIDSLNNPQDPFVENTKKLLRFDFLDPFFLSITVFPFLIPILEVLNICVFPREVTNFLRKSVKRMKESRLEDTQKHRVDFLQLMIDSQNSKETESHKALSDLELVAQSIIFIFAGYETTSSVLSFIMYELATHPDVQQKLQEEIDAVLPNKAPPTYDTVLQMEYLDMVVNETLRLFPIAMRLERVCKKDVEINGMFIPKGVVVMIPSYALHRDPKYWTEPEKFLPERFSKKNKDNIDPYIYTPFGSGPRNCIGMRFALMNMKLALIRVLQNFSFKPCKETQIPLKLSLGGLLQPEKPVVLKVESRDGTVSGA
# Chain of Cytochrome P450 2C19 (Homo sapiens) (P33261 whole entry, looked up): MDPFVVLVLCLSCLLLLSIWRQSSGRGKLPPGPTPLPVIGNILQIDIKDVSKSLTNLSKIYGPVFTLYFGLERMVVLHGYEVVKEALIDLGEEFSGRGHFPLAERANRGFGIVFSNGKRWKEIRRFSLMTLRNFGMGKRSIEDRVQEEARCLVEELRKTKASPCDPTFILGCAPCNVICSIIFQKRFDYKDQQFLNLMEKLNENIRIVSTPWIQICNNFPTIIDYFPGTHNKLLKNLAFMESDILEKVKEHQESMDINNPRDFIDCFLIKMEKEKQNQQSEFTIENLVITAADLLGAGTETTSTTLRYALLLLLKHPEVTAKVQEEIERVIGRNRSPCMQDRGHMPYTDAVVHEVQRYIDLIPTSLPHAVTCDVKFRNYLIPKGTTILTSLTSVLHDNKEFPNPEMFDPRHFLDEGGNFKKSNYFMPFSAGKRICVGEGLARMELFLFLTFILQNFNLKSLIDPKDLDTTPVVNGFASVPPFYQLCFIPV
smiles,measurement,setting,value
CC12C=C(/C=C/c3ccc(C(F)(F)F)cc3)C(C)(C1)C(c1ccc(C(F)(F)F)cc1)CC2=O (stereo not drawn),Potency,[1],inactive
same,"activity change, positive = activation",[2],-39% [at 11.4 µM]
same,Potency,[3],inactive
O=C1CCCC=C1[C@H](CCc1ccccc1)OC(=O)c1ccc(Br)cc1,Potency,[1],3.16 µM (active)
same,"activity change, positive = activation",[2],-49.6% [at 11.4 µM]
same,Potency,[3],1.58 µM (active)
C=CCOCC/C=C1/c2ccccc2C(OC)C1C (stereo not drawn),Potency,[1],inactive
same,"activity change, positive = activation",[2],-43.5% [at 11.4 µM]
same,Potency,[3],3.98 µM (active)
CCC1=C2CC[C@H]3C(=O)N(CC)C(=O)[C@H]3[C@H]2[C@@]2(Cc3ccccc3)C(=NCC3CC3)OC(=O)N2C1=O,Potency,[4],2.51 µM (active)
CC(C)CN1CCc2nc(-c3ccccc3)c3c(c2C1)COC(C)C3 (stereo not drawn),Potency,[1],inactive
same,"activity change, positive = activation",[2],-40.3% [at 11.4 µM]
same,Potency,[3],inactive
CC(=O)Nc1ccc(C2C(C)CCC3C(=O)N4C(CCC(C)[C@@H]4c4ccc(NC(C)=O)cc4)C(=O)N32)cc1 (stereo partly drawn),Potency,[1],inactive
same,"activity change, positive = activation",[2],-34.4% [at 11.4 µM]
same,Potency,[3],inactive
CC(C)Cn1c(N)c(C(=O)COC(=O)c2cc(-c3ccccc3)nc3ccccc23)c(=O)n(C)c1=O,Potency,[4],inactive
Clc1ccc(C2[C@H]3CN(Cc4cccnc4)[C@H](c4ccccc4)C34CC2(c2ccccc2)C4)cn1 (stereo partly drawn),Potency,[4],2 µM (active)
CC(C)=CCC/C(C)=C/CO/N=C1/C[C@@H](O)[C@@H](O)[C@@H]2[C@@H]3C(=O)N(Cc4ccc5c(c4)OCO5)C(=O)[C@H]3CC[C@@H]12,Potency,[4],1.58 µM (active)
same,"activity change, positive = activation",[2],-86.9% [at 11.4 µM]
CCC1=C(OC(=O)N(CC)CC)N2C(=O)OC(=NCC3CC3)[C@]2(C)[C@H]2C1=CC[C@H]1C(=O)N(CC(=O)OC)C(=O)[C@H]12,Potency,[4],7.94 µM (active)
same,Potency,[2],inactive
C=CC[C@@H]1C=C[C@H](O/N=C(\C)CCN2CCCCc3nc(C)c(C)cc32)[C@H](CO)O1,Potency,[4],3.98 µM (active)
same,"activity change, positive = activation",[2],-81.7% [at 11.4 µM]
Cn1c(=O)c(C(=O)COC(=O)c2cc(C(F)(F)F)nc3ccccc23)c(N)n(Cc2ccccc2)c1=O,Potency,[4],inactive
CCC1=C2CC[C@H]3C(=O)N(c4ccccc4)C(=O)[C@H]3[C@H]2[C@@]2(C)C(=NCc3ccccc3)OC(=O)N2C1=O,Potency,[4],3.98 µM (active)
same,Potency,[2],inactive
O=C(O)c1cc(C(F)(F)F)nc2c(C(F)(F)F)cccc12,Potency,[4],inactive
C/C(CCN1CCCCc2nc(C)c(C)cc21)=N\OC[C@@H](O)COCc1ccco1,Potency,[4],3.98 µM (active)
same,"activity change, positive = activation",[2],-64.3% [at 11.4 µM]
CCC1=C2CC[C@H]3C(=O)N(CC)C(=O)[C@H]3[C@H]2[C@@]2(C)C(=O)N(CC(=O)OC)C(=O)N2C1=O,Potency,[4],7.94 µM (active)
same,Potency,[2],inactive
C=CC[C@@H]1C=C[C@@H](O/N=C\[C@@H](OC)[C@H](C)/C=C\CC(=O)OC)[C@@H](CO)O1,Potency,[4],3.16 µM (active)
same,"activity change, positive = activation",[2],-64.1% [at 11.4 µM]
O=C(O)c1sccc1S(=O)(=O)Nc1ccccc1N1CCCCC1,Potency,[4],15.8 µM (active)
same,Potency,[2],inactive
N#Cc1ccc(C23CC4(C2)[C@H](CN(Cc2ccc(C(F)(F)F)cc2)[C@@H]4c2ccccc2)C3c2ccc(Cl)nc2)cc1 (stereo partly drawn),Potency,[4],inactive
COC(=O)c1ccc(CN2[C@H](C(=O)OC)C[C@@]3(O)[C@@H](O)[C@@H](O)[C@@H](O)C[C@@H]23)cc1,Potency,[4],inactive
Clc1ccc(C2[C@H]3CN(CC4CCCCC4)[C@H](c4ccccc4)C34CC2(c2cccnc2)C4)cn1 (stereo partly drawn),Potency,[4],3.98 µM (active)
same,Potency,[2],inactive
OB(O)c1cc2ccccc2s1,Potency,[4],inactive
COC(=O)c1ccc(C23CC4(C2)[C@H](CN(CC2CCCCC2)[C@@H]4c2ccccc2)C3c2ccc(Cl)nc2)cc1 (stereo partly drawn),Potency,[4],25.1 µM (active)
O=C(O)c1ccc(B(O)O)cc1,Potency,[4],inactive
Cn1c(N)c(C(=O)COC(=O)c2cc(C(F)(F)F)nc3c(C(F)(F)F)cccc23)c(=O)n(C)c1=O,Potency,[4],inactive
CN1C[C@@H]2C(c3ccccc3)C3(c4cccnc4)CC2(C3)[C@H]1c1ccccc1 (stereo partly drawn),Potency,[4],2.51 µM (active)
same,Potency,[2],inactive
c1ccc(C2[C@H]3CN(CC4CCCCC4)[C@H](c4ccccc4)C34CC2(c2cccnc2)C4)cc1 (stereo partly drawn),Potency,[4],12.6 µM (active)
same,Potency,[2],inactive
Cc1csc(B(O)O)c1,Potency,[4],inactive
COC(=O)[C@@H]1C[C@@]2(O)[C@H](O)[C@H](O)[C@H](O)C[C@H]2N1Cc1cccc2ccccc12,Potency,[4],inactive
CCC1=C2CC[C@H]3C(=O)N(C)C(=O)[C@H]3[C@H]2[C@@]2(Cc3ccccc3)C(=NCC(=O)OC)OC(=O)N2C1=O,Potency,[4],10 µM (active)
same,Potency,[2],inactive
CCC1=C2CC[C@H]3C(=O)N(CC)C(=O)[C@H]3[C@H]2[C@@]2(C)C(=NCCc3c[nH]c4ccccc34)OC(=O)N2C1=O,Potency,[4],3.98 µM (active)
same,Potency,[2],inactive
CCCNC(=O)OC[C@@H]1O[C@H](CCO/N=C(\C)CCC(=O)OC[C@@H]2O[C@H](c3ccccc3)C=C[C@@H]2Oc2ccc(OC)cc2)C=C[C@@H]1Oc1ccc(OC)cc1,Potency,[4],5.01 µM (active)
same,"activity change, positive = activation",[2],-87% [at 11.4 µM]
C/C(CCN1CCc2nc(-c3ccccc3)c(-c3ccccc3)cc2C1)=N\OC[C@@H](O)COCc1ccco1,Potency,[4],3.16 µM (active)
same,"activity change, positive = activation",[2],-86.5% [at 11.4 µM]
COC(=O)[C@@H]1C[C@@H]2CC[C@@H](O)C[C@@H]2N1Cc1ccc(Cl)cc1,Potency,[4],15.8 µM (active)
same,Potency,[2],inactive
NC(=O)NCc1ccccc1,Potency,[4],inactive
CNC1=C(Cl)C(=O)c2ccncc2C1=O,Potency,[4],1.58 µM (active)
same,Potency,[2],inactive
